These results are taken from PubChem BioAssay (EPA / NIEHS).

The term AC50 denotes the concentration at which the activity in the assay is half-maximal.

Calls of active or inactive are those of the source. The calls were made as follows: active = hit-call score of the fitted dose curve at least 0.9, where 1 is the maximum; inactive = score below 0.9.

The nature of the experiment: CCTE_Shafer_MEA_acute_per_network_burst_electrodes_number_mean: CCTE's Neural Acute Assay for Mean Number of Electrodes in a Network Burst, Shafer Lab (AID 2284021).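 Also: curves fitted for decreases only so hits reduce electrodes per burst.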 The protocol: CCTE_Shafer_MEA_acute assay is conducted using Axion Biosystems 48 well microelectrode array (MEA) plates and Maestro recording system. Each well of the MEA plate contains a grid of 16 microelectrodes embedded in the culture surface. Electrically active cells, such as neurons, can be cultured over the electrodes, and electrical activity in these cells can be recorded extracellularly. The spontaneous firing of neurons is captured from each electrode on a microsecond timescale providing both temporally and spatially precise data. […] The CCTE_Shafer_MEA_acute assay uses primary cultures of rat cortical neurons. As these cultures mature over time, neural networks develop functional activity and form cohesive networks in which electrical activity can be highly coordinated. Baseline 40-minute recordings are made on days post-plating 13 or 15, followed by a secondary 40-minute recording after chemical exposure.CCTE_Shafer_MEA_acute_per_network_burst_electrodes_number_mean is a component of the CCTE_Shafer_MEA_acute assay. It measures the average number of electrodes with activity during a network burst (a temporally-clustered group of action potential firing across multiple electrodes) in a recording in a microelectrode array (MEA) using Axion Biosystems Maestro 768 channel amplifier with the AxIS adaptive spike detector. The recordings before and after chemical treatment are used to calculate a percent change in the mean number of electrodes participating in network bursts in each well.Data from the assay component CCTE_Shafer_MEA_acute_per_network_burst_electrodes_number_mean was analyzed into 1 assay endpoint. This assay endpoint, CCTE_Shafer_MEA_acute_per_network_burst_electrodes_number_mean, was analyzed in the negative analysis fitting direction relative to DMSO as the negative control and baseline of activity. Using a type of functional reporter, gain or loss-of-signal activity can be used to understand electrical activity.
Spontaneous activity in the cortical cultures was recorded using an Axion Biosystems Maestro 768 channel amplifier and Axion Integrated Studios (AxIS) v1.8 (or later) software. The amplifier recorded from all channels simultaneously (gain = 1200 x; sampling rate = 12.5 kHz/channel): raw signals were filtered with a Butterworth band-pass filter (300-5000 Hz), which filters out slower local field potentials leaving only fast potentials, i.e., "spikes", arising from extracellular currents associated with action potentials (Pine 2006; Wheeler and Nam 2011). On-line spike detection of filtered signals was conducted with the AxIS adaptive spike detector, using a threshold of 8x the root mean squared (rms) noise on each channel. Any electrodes with rms noise levels greater than 5 uV were grounded (e.g., no data were recorded). Once grounded, an electrode was grounded for the duration of the experiment. All recordings were conducted at 37 C. Wells were deemed usable if on the day of the exposure >/= 10 electrodes were active (defined as >/= 5 spikes/min). On DIV 13 or 15, a minimum of three wells from one cortical culture preparation were treated with each compound (0.03-40 uM). Prior to recording baseline activity, each mwMEA plate was placed in the Maestro at 37 C and allowed to sit for 20 min while firing rates stabilized. Baseline activity (40 min) was recorded before the addition of each compound. An additional 40 min of spontaneous activity was recorded in the presence of each compound. Changes in network parameters relative to baseline were assessed following compound treatment.
With `CCC(C)c1ccccc1O` (configuration not stated), the molecule was classed as inactive.

Take `CC(=O)Nc1ccc(O)cc1`: the call was inactive.

`CCCCCCCCCCCC`: the molecule was called inactive.

`OCC(CO)(CBr)CBr`: the molecule was called inactive.

For the molecule `CCCCC=O`, the molecule was classed as inactive.

For `CCCCc1oc2ccccc2c1C(=O)c1cc(I)c(OCCN(CC)CC)c(I)c1`, the result was inactive.

Take `N=C(N)c1ccc(OCCCCCOc2ccc(C(=N)N)cc2)cc1`: the AC50 was 2.5 µM (active).

With `Oc1c(Cl)cc(Cl)cc1Sc1cc(Cl)cc(Cl)c1O`, the molecule was called inactive.

As to `O=C1NS(=O)(=O)c2ccccc21`, the outcome was inactive.

For `O=C(CCCN1CCC(O)(c2ccc(Cl)cc2)CC1)c1ccc(F)cc1`, the result was inactive.

For the molecule `Oc1ccc(Cc2ccccc2O)cc1`, the molecule was called inactive.

For the molecule `CN(C)CCOC(c1ccccc1)c1ccccc1`, the AC50 is 1.25 µM (active).
